Laboratory results from the supplement of paper PMC11732987, “Enantioselective OTUD7B fragment discovery through chemoproteomics screening and high-throughput optimisation” (Communications Chemistry, 2025).
Values without a mark were called inactive.

How the values were obtained:
Assay in all cases: log2 ratio of Biotin-Ahx-Ub-VS probe labelling (fragment/DMSO); higher = less target engagement (more negative = stronger competition), active = hit call of the paper (q ≤ 0.05, log2 ratio ≤ -1)
Settings in all cases: compound concentration: 200 uM; treatment time: 3 h
[1] = target: T1, OTUD6B (UniProt Q8N6M0)
T1 sequence (whole entry): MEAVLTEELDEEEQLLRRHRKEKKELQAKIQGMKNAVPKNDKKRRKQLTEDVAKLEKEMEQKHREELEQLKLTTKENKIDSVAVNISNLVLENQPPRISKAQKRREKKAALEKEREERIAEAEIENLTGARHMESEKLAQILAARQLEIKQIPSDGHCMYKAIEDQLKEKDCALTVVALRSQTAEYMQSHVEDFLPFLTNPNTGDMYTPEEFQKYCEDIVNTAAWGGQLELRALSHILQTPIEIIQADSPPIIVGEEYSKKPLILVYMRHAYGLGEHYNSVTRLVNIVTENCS
In short: (§1)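 Lysate from HEK293T cells, 495 µg per sample in Tris/CHAPS/IGEPAL buffer with protease inhibitors, was treated for 3 h in triplicate with fragment at 200 µM or vehicle. Biotin-Ahx-Ub-VS was next added at 0.5 µM final for 1 h. The labelled DUBs were enriched with NeutrAvidin, digested with LysC and trypsin, and run by diaPASEF LC-MS/MS, with values given as average log2 fragment/vehicle ratios by unpaired t-test on global-median-normalised Spectronaut quantities of proteins with ≥2 unique peptides.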

[2] = target: T2, OTUD7B (UniProt Q6GQQ9)
T2 sequence (whole entry): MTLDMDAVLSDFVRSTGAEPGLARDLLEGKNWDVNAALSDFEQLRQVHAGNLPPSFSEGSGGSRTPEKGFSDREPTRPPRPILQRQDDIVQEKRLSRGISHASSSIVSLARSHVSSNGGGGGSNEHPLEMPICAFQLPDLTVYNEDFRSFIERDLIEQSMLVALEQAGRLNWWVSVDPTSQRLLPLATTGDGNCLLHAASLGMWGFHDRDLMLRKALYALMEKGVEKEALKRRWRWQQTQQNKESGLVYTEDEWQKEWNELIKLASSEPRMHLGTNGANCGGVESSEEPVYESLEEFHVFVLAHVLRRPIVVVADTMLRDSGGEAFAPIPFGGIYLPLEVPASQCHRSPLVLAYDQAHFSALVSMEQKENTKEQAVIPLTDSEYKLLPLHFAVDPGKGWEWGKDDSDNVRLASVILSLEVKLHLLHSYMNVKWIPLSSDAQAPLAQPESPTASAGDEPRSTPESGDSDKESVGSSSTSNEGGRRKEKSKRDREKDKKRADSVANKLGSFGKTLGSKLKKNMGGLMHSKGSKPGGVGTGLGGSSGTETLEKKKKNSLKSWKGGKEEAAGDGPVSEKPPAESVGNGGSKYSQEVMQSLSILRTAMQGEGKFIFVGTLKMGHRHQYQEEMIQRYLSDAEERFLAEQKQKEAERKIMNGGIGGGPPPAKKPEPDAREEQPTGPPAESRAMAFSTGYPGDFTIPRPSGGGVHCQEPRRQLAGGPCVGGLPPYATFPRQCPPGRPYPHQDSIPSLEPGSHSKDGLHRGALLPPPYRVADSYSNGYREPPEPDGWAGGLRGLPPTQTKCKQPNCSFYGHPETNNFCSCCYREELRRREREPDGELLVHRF
In short: as §1

[3] = target: PRPF8 (UniProt Q6P2Q9)
In short: as §1

[4] = target: T3, PSMD7 (UniProt P51665)
T3 sequence (whole entry): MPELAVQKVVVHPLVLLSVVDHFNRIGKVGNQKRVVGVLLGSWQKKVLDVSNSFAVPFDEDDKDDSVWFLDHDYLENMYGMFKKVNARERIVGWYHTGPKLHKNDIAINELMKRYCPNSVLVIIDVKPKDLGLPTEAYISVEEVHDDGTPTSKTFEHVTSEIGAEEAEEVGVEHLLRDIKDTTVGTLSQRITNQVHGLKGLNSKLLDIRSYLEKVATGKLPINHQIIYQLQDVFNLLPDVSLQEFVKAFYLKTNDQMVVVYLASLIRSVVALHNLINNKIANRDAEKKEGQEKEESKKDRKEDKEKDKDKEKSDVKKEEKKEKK
In short: as §1

[5] = target: UCHL1 (UniProt P09936)
Sequence of UCHL1 (P09936 whole entry, looked up): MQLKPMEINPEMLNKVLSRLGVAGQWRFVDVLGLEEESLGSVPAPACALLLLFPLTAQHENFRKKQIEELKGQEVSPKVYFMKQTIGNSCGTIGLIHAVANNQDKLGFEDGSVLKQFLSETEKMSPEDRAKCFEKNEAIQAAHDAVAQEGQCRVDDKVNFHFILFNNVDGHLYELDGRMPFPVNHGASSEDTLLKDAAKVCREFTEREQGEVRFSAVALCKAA
In short: as §1

[6] = target: T4, UCHL3 (UniProt P15374)
T4 sequence (whole entry): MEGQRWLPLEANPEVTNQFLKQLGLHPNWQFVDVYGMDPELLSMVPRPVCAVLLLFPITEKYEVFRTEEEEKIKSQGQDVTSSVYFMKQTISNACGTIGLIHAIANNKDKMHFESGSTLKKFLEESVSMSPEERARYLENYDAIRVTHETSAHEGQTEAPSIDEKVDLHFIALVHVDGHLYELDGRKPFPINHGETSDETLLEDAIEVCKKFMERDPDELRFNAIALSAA
In short: as §1

[7] = target: T5, UCHL5 (UniProt Q9Y5K5)
T5 sequence (whole entry): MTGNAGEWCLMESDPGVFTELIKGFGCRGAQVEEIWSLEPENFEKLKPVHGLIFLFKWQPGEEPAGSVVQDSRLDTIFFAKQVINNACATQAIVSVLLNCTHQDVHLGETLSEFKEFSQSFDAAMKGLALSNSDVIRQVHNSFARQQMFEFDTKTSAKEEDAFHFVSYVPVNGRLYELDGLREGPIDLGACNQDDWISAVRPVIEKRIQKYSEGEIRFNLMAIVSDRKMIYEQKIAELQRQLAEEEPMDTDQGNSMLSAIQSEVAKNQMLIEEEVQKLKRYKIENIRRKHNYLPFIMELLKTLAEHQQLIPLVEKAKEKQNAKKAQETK
In short: as §1

[8] = target: USP10 (UniProt Q14694)
Sequence of USP10 (Q14694 whole entry): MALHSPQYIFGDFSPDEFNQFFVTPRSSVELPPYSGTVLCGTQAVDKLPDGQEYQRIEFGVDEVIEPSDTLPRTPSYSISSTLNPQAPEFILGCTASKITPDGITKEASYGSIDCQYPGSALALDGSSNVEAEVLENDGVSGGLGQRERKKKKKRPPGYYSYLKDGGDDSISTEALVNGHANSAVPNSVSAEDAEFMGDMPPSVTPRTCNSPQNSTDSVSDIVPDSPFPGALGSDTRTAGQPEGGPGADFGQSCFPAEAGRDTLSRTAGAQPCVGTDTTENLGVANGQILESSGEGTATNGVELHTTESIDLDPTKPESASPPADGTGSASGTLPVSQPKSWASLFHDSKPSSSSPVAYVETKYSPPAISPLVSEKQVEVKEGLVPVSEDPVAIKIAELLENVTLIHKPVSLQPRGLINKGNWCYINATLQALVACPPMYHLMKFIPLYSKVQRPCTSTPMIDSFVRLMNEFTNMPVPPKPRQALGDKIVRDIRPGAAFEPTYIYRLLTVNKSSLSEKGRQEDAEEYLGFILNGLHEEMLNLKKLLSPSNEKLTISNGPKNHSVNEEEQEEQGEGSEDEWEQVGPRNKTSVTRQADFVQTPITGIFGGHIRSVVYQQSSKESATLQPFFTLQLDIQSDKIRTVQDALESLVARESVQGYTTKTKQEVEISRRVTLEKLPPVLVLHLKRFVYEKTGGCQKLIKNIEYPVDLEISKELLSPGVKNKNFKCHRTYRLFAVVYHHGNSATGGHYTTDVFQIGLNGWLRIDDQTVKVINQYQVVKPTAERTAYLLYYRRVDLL
In short: as §1

[9] = target: T6, USP15 (UniProt Q9Y4E8)
T6 sequence (whole entry): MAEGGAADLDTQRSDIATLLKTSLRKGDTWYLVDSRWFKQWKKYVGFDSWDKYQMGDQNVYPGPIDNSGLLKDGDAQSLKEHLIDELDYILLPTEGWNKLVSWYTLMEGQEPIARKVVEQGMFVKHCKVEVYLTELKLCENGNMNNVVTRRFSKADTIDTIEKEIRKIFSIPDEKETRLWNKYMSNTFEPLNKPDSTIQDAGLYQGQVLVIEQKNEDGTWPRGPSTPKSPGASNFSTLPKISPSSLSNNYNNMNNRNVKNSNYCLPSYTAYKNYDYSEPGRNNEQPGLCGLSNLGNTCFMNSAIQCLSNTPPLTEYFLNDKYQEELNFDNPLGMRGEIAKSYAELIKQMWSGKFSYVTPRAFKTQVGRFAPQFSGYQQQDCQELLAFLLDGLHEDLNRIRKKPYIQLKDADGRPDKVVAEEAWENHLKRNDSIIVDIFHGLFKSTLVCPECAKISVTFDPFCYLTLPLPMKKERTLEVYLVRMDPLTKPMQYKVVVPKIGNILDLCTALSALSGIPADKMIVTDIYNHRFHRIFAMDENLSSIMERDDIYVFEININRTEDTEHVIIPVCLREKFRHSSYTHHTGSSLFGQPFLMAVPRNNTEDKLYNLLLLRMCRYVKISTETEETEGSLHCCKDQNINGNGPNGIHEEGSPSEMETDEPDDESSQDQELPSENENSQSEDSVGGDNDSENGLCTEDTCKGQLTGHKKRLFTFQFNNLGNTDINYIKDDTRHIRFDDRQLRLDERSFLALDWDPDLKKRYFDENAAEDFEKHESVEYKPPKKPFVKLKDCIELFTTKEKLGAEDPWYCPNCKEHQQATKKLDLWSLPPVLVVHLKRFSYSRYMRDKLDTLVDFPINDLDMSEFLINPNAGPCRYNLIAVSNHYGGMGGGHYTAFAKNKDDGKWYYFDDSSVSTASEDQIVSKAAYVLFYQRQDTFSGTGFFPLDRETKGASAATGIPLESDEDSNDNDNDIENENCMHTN
In short: as §1

[10] = target: USP16 (UniProt Q9Y5T5)
Sequence of USP16 (Q9Y5T5 whole entry, looked up): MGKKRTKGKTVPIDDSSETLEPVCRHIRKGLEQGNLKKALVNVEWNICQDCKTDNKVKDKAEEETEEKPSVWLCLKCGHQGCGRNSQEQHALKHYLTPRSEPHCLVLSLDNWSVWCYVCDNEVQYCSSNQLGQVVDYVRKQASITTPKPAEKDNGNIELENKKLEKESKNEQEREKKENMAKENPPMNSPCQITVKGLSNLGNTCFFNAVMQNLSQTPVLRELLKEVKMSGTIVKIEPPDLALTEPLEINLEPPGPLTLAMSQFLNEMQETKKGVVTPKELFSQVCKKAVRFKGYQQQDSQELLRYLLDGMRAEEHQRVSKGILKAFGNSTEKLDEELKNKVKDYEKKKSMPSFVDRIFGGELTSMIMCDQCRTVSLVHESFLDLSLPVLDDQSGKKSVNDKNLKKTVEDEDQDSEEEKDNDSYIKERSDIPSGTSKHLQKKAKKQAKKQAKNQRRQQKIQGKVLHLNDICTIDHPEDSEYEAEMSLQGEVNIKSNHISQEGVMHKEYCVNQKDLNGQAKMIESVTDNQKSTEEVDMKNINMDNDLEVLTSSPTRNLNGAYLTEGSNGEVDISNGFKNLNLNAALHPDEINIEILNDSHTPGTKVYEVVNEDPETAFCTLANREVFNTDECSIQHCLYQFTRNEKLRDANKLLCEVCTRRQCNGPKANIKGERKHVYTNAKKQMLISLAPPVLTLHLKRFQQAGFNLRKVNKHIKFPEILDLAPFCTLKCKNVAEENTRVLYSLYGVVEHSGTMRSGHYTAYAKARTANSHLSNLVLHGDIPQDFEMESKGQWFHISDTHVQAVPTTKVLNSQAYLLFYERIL
In short: as §1

CN1C(=O)c2ccc(NC(=O)CCl)cc2C1=O
log2 ratio of Biotin-Ahx-Ub-VS probe labelling [1]: -0.407
log2 ratio of Biotin-Ahx-Ub-VS probe labelling [2]: -1.76 (active)
log2 ratio of Biotin-Ahx-Ub-VS probe labelling [3]: 0.154
log2 ratio of Biotin-Ahx-Ub-VS probe labelling [4]: -0.0627
log2 ratio of Biotin-Ahx-Ub-VS probe labelling [5]: -1.24 (active)
log2 ratio of Biotin-Ahx-Ub-VS probe labelling [6]: 0.282
log2 ratio of Biotin-Ahx-Ub-VS probe labelling [7]: -0.2
log2 ratio of Biotin-Ahx-Ub-VS probe labelling [8]: -0.0313
log2 ratio of Biotin-Ahx-Ub-VS probe labelling [9]: -0.389
log2 ratio of Biotin-Ahx-Ub-VS probe labelling [10]: -0.455
